According to paper PMC13494018:
Values without a mark were called inactive. How the calls were made is not given here.

Target: PDL1, Q9NZQ7
Sequence (Q9NZQ7 whole entry): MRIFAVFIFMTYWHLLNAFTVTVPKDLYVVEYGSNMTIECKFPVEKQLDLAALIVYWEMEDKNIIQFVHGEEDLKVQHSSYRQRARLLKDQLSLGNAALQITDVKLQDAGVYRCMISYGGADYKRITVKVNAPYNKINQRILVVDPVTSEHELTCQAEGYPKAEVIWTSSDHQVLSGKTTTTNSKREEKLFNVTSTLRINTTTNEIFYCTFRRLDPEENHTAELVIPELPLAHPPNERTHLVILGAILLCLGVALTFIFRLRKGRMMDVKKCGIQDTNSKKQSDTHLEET

Binder | binding in a display sort
d8r1_design_ppi_1470_dldesign_0_cycle1_af2pred (protein) DAAAQAATALQGAKNALAAADLLEAEGTKGALLAAGSLYIAAGEQLATAYTLLGKPEEGKAVAAELNAKGKALLAAA | not found
d8r1_design_ppi_286_dldesign_0_cycle1_af2pred (protein) SNEEKAEDLRFMARAVLGVGATASAAETAAFLNDVAAAAARLDPEAGAAVAAIGAAAAASGDAKAAAKAAAAVLEAAAEEFL | binds (active)
d8r1_design_ppi_869_dldesign_0_cycle0_af2pred (protein) SEDAQSAVRFAQNTLETAKRKAAEDPARGRQIAANLATAAATAAAKFAGLPEAATLKALQAQAAALAAALA | not found
d8r1_design_ppi_509_dldesign_0_cycle1_af2pred (protein) KDEHFDKMVEYLKKAQEAYNKAVAAAKAGDADAAKAALAKAQEYYDKAIKEAEKYSPEAGAAMKSTKEKSVAIANAAL | not found
d8r1_design_ppi_1339_dldesign_0_cycle1_af2pred (protein) AEAWLAEIREIVSRAVEAAQAGDVETLEAAVEEARALAERAPPEVRPAAENAAAFNQLLLELTKERLAEKA | binds (active)
d8r1_design_ppi_134_dldesign_0_cycle1_af2pred (protein) AAAEAAREAVRAAAAAAREAAAKMSPSKAKAVESIVERTTRVADELIAAGDYRTAVRAAASAEAAAKTLLEVDK | binds (active)
d8r1_design_ppi_1318_dldesign_0_cycle1_af2pred (protein) SAAAAAAARGEAAVASLTATGAAIVAAAKKDPSEAASMVRAVKNLGQAYANRVPPEYAAKVLAVAATYAAQIAAIM | binds (active)
d8r1_design_ppi_1425_dldesign_0_cycle0_af2pred (protein) STESREKALKAISEKSKAKAKKLAAEDPAKGLALAKNAAKSFKDWAKADPETKETAEAQAKEHEALAKEIAAAA | not found
d8r1_design_ppi_1356_dldesign_0_cycle1_af2pred (protein) DPELIARTALSAAVMLEKGVAGTPEAALNAADGSALLLESKAESFGSEELKELAKKAKEAAKKIKADPEAGKKALREVAEELKKLAE | not found
d8r1_design_ppi_536_dldesign_0_cycle1_af2pred (protein) NKDKEIAELLLKLAEAAKEDPEKALKIAEEIEKLGNKEFGGALKTLLELAVAEKGKAGENAKAAAIVLSTSRAEDLLAK | not found
d8r1_design_ppi_1447_dldesign_0_cycle1_af2pred (protein) SEAEDIASFARMATTAAASAAKKDIASAKTLMDAVAKLPGAAAHVTAAGNAAIAAAATVDPARAAELAAYLAARLAAL | not found
d8r1_design_ppi_139_dldesign_0_cycle1_af2pred (protein) AKLIEELKKEAKAVKELAKKGAPAEELDAAVKKLGEAMTKLAKAMATMSPEEKAKARAALAEAAKAAIEAGEVAEKLRAA | not found
d8r1_design_ppi_310_dldesign_0_cycle0_af2pred (protein) SRARALASIAALAELAAELAEENPASGAQLGKVVASALAALGLTDEAARVAAASPADLKAVMREVAAAARAAAAALA | not found
d8r1_design_ppi_1265_dldesign_0_cycle1_af2pred (protein) SENEEAAKALTRAAEAAARYLAEKYGELAKEAAKLIAKAAEADAETAVKYLEEAVKLLDEAGKKTGATKETDALKAMAEKAAELKKA | binds (active)
d8r1_design_ppi_1324_dldesign_0_cycle1_af2pred (protein) AAAKLAALKKEIKALIGAAAAYQIAKDSSKLDEYVAKANKLIALADKDPVAAAKETAKLAEEAGDEETAKKAKEAAKEAKKL | not found
d8r1_design_ppi_869_dldesign_0_cycle1_af2pred (protein) SEEAQAAVRFARNLLEVARLRAEEDPARGRAIAANLEVAARTLAEKHAGLPEAEELRRLAAEAAALAAELA | binds (active)
d8r1_design_ppi_671_dldesign_0_cycle1_af2pred (protein) AESYRAAAAAIAQAAADNPAGAADAAAALVAMAKMSSPEKAAAIAEGVEAVAEGAPADVRALLLAAAAEIKAIV | not found
d8r1_design_ppi_167_dldesign_0_cycle1_af2pred (protein) SKEERYKKAAEWLAETSKKAIALRKANPAVAPLAIKMHGAAAHAAAALVAGDEEKAEEYKKKSEEYLKEAEAAIA | not found
d8r1_design_ppi_509_dldesign_0_cycle0_af2pred (protein) SDEKWAAAAAHMGAAQKAADAAVAAAAAGNTAAAKAAQAEAAAHYDKAAEEAKEYSPEAGAAMKSTREATVALINAKL | not found
d8r1_design_ppi_1425_dldesign_0_cycle1_af2pred (protein) SVEERKKRAEAIAKRSRAVARALAAADPARGIALAESAAVSFEKWAELYPEIKEFAEALAAEHRALAAEIRAAA | not found
